# Screening results as filed in PubChem BioAssay.
# TDP1 cell noCPT – qHTS for Inhibitors of human tyrosyl-DNA phosphodiesterase 1 (TDP1): qHTS in cells in absence of CPT. 15% of 420,000 active. DT40 Tdp1-/- hTDP1 cells, no CPT, ATP luminescence, 48 h. AID 686978, 2013. Potency, µM (doses to about 46.2 µM), without a hit: at the highest dose activity change, negative = growth inhibition, actives largely listed as inhibitors; note: potency is the fitted concentration of half-maximal effect; % is set by controls: 0 for no effect and ±100 for the full control effect; nearly all actives have a fitted effect of over 55% in size
#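 Luminescent ATP content (CellTiter-Glo) served as the growth readout. Knockout chicken DT40 cells expressing human TDP1 were exposed to compounds without camptothecin for a minimum 48 hr at 37 °C.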
# TGFb SMAD3 inh – TGF-b pathway inhibition | Potency, µM (highest dose often 46.1 µM), without a hit: at the highest dose activity, negative = inhibition, most hits filed as inhibitors | 1.2% of 410,000 active | AID 588855 | HepG2 CAGA-GFP TGF-b/SMAD3 reporter, GFP fluorescence, 18 h; TGF-beta stimulated, 500 pg/mL final; note: potency is the fitted concentration of half-maximal effect; % is set by controls: 0 for no effect and ±100 for the full control effect; nearly all actives have a fitted effect of over 65% in size
#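 Using HEPG2 CAGA-GFP reporter cells at 1000 cells/well, we pinned test compounds, stimulated with recombinant TGF-beta (500 pg/mL final) and measured total well GFP after 18 h.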
# TDP1 inh – inhibitors of human tyrosyl-DNA phosphodiesterase TDP1; Q9NUW8; Potency, µM (top dose mostly 130 µM), without a hit: at the highest dose activity change, negative = inhibition, most hits filed as inhibitors; 0.28% of 350,000 active; recombinant TDP1, AlphaScreen DNA substrate cleavage; note: potency is the fitted concentration of half-maximal effect; % is set by controls: 0 for no effect and ±100 for the full control effect; nearly all actives have a fitted effect of over 40% in size
# Target sequence (Q9NUW8 whole entry, looked up): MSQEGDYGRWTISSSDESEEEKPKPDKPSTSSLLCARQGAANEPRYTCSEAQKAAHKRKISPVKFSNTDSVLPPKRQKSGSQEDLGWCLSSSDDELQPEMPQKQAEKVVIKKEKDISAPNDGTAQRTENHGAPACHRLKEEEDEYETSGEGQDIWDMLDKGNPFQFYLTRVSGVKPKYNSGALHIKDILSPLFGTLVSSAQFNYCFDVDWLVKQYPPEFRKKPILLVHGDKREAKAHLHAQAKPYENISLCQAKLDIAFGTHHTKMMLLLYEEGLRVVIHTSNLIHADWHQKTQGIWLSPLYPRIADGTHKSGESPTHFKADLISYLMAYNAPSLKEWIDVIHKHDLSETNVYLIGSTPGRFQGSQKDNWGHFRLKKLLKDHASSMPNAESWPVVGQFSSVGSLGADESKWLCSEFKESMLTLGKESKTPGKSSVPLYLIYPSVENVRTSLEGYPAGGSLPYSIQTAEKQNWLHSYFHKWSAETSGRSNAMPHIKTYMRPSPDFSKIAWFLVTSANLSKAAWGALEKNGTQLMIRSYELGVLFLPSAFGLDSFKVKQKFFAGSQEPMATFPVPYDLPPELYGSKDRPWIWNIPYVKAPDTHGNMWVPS
#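 Recombinant E. coli-expressed Tdp1 (1 nM) preincubated with compound 15 min at RT, then 5'-biotin/3'-phosphotyrosine-FITC DNA substrate (15 nM) added for 5 min. AlphaScreen beads (10 ug/ml) added, 10 min RT; tyrosine-FITC cleavage read as signal loss.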
# HepG2 viability – HepG2 cytotoxicity, counter-screen for TGF-b inhibitors; Potency, µM (titrated, usually from 46.1 µM), for inactives: at the top dose activity change, negative = cytotoxicity, usual class: cytotoxic; 0.76% of 410,000 active; HepG2 CAGA-GFP viability, ATP luminescence, 18 h; note: potency is the fitted concentration of half-maximal effect
#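 CellTiter-Glo luminescence gave cytotoxicity after 18 hours at 37 degrees C. The cells were HepG2 CAGA-GFP in 1% FBS DMEM, stimulated with 500 pg/mL TGF-beta after compound addition. %Activity was normalised to no-cell wells (complete cell-killing) and DMSO (no toxicity), and curves were fitted and classified.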
# TDP1 cell CPT – growth inhibition of DT40 Tdp1-/-;hTDP1 cells with camptothecin (screen for TDP1 inhibitors). chicken DT40 Tdp1-/-;hTDP1 cells + 20 nM CPT, ATP luminescence, 48 h. 12% of 420,000 active. AID 686979. Potency, µM (titrated, usually from 46.2 µM), without a hit: top-dose activity change, negative = growth inhibition, hits mostly inhibitors; note: potency is the fitted concentration of half-maximal effect; % is set by controls: 0 for no effect and ±100 for the full control effect; nearly all actives have a fitted effect of over 55% in size
#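 Cell growth measured by CellTiter-Glo luminescence after a minimum 48 h, 37 C compound exposure with 20 nM CPT in Tdp1-knockout DT40 cells stably expressing hTDP1, seeded 400/well; qHTS titration format.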
# IL-1B inflam inh – inhibitors of inflammasome signaling (IL-1 beta secretion) | THP-1 LPS/ATP IL-1B secretion, AlphaLISA, 16 h; hits give low values | activity change, % at 57.5 µM | 4.7% of 360,000 active | AID 743279; in the data active = activity change below about -50%; inconclusive = mostly about -30% to -49%; note: % is set by controls: 0 for no effect and ±100 for the full control effect
#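 THP-1 cells pretreated 1 hr with compounds (up to 57.5 uM final), then stimulated with LPS (250 ng/mL final) plus ATP (1.25 mM final); secreted IL-1B measured by AlphaLISA after 16 hr, decreased signal indicating inhibition.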
# The depositor's hits bear a star; u = inconclusive; x = no result shown; [ ] = remark or other dose. A selection: hits, their analogues and other compounds. The true share with any hit is near 18%. Unless noted, calls come from the whole dose curve; as a rule, active = well fitted curve in the direction sought with a large enough effect; inconclusive = small, poorly fitted or top-dose-only effect, or another doubt; inactive = no such curve, though single readings can be large; an effect the other way counts as inactive or inconclusive.
SMILES,TDP1 cell noCPT,TGFb SMAD3 inh,TDP1 inh,HepG2 viability,TDP1 cell CPT,IL-1B inflam inh
O=C(NC1CCN(Cc2ccc3ccccc3c2)CC1)c1ccccc1,18µM*,0%,x,0%,18µM*,-16
COC(=O)[C@]1(Cc2ccccc2)N[C@H](c2ccc(-c3cccc(Cl)c3)c(OC)c2)[C@@H]2C(=O)N(C)C(=O)[C@@H]21,10µM*,-5%,x,-49%,13µM*,u
COCCCNCCCCOc1ccc(Br)cc1C,23µM*,u,5%,-48%,u,-56*
C[C@@H]1CCCCO[C@H](CN(C)S(=O)(=O)c2cccs2)[C@@H](C)CN([C@H](C)CO)C(=O)c2cc(NC(=O)Nc3ccc4c(c3)OCO4)ccc2O1,u,-3%,x,11%,u,u
COc1cccc(OCc2cc(C(=O)N3CCN(C)C(c4ccccc4)C3)no2)c1 (stereo unspecified),u,4%,5%,-17%,26µM*,20
c1ccc(COc2ccc(Nc3ncnc4nc[nH]c34)cc2)cc1,u,5%,9%,1%,0%,97
CCCOc1ccc(F)cc1-c1cc(C(=O)NCc2cccc(Cl)c2)[nH]n1,u,u,x,-18%,23µM*,-16
CC(CC(=O)N1CCN(C(=O)c2ccccc2)CC1)c1ccccc1 (stereo unspecified),-2%,-4%,x,-2%,6%,8
CCOC(=O)c1c(-c2ccc(OC)cc2)csc1/N=C/C1C(=O)CCCC1=O,u,37%,2%,16µM*,-22%,-18
COc1ccc(C(C(=O)NC2CCCC2)n2c(-c3cccs3)nc3ccccc32)cc1 (stereo unspecified),u,x,x,x,u,0
COc1ccc(Cn2c(CCC(=O)NCCC(C)C)nc3ncccc3c2=O)cc1,u,0%,x,2%,-30%,29
NS(=O)(=O)c1cc(C(=O)OCC(=O)Nc2ccccc2[N+](=O)[O-])ccc1Cl,1%,10%,3%,-12%,6%,7
O=S(=O)(c1ccccc1)N1CCN(S(=O)(=O)N2CCCCCC2)CC1,-16%,-22%,15%,-39%,5%,14
Cn1c2ccc(F)cc2c2nnc(SCCN3CCOCC3)nc21,-16%,16%,x,1%,1%,8
CN(C)C(=O)CSc1ccc(S(=O)(=O)N2CCOCC2)cn1,15%,2%,2%,6%,-7%,-5
Cc1cc(C)cc(NC(=O)Cn2nnc(C(=O)Nc3cc(C)cc(C)c3)c2N)c1,u,u,-2%,-37%,-10%,x
CC(=O)c1c(C)[nH]c(C(=O)OCC(=O)NCc2cccs2)c1C,u,u,0%,0%,u,39
Cc1ccc(S(=O)(=O)N2[C@@H](c3ccc(F)cc3)C(C(=O)O)=CC[C@H]2c2cccs2)cc1,-23%,u,0%,-2%,-11%,19
Cc1ccc(Nc2ncnc3c2nc2n3CCCC2)c(Br)c1,-28%,-22%,4%,-29%,u,x
S=C(NCc1ccncc1)Nc1cc(Cl)cc(Cl)c1,-17%,-21%,0%,-5%,u,-54*
COc1ccccc1N1CCN(S(=O)(=O)c2cc(C(=O)Nc3ccc(Oc4ccccc4)cc3)ccc2F)CC1,5.8µM*,-4%,13%,-10%,3.3µM*,x
O=C(O)c1cccc(NS(=O)(=O)c2ccc(C3CCCCC3)cc2)c1,0%,-11%,3%,-9%,1%,-23
C=CCn1c(=O)c(C(=O)NCc2ccc3c(c2)OCO3)c(O)c2cc(OC)c(OC)cc21,18µM*,8%,3%,23%,u,-21
CCOC(=O)[C@@H]1[C@H]2COc3ccccc3[C@H]2N2C(=O)N(c3ccc(F)cc3)C(=O)[C@]12C,-17%,-6%,x,-29%,-22%,-8
COc1cc(NC(=O)c2nnn(Cc3ccc(SC)cc3)c2N)cc(OC)c1,29µM*,u,7%,-27%,18µM*,-25
SMILES,TDP1 cell noCPT,TGFb SMAD3 inh,TDP1 inh,HepG2 viability,TDP1 cell CPT,IL-1B inflam inh
CC(C)N1CC(=O)N2CSCC2C1=O (stereo unspecified),-1%,x,x,x,0%,29
Cc1ccc(-c2nc3n(n2)C(c2ccccc2C)C=C(c2ccc(Cl)cc2)N3)cc1 (stereo unspecified),23µM*,-20%,5%,-13%,u,x
c1csc(-c2nc3c4ccccc4c4ccccc4c3[nH]2)c1,u,u,5%,-7%,21µM*,-5
COCc1nnc(NC(=O)C2CCN(C(=O)c3ccccc3)CC2)s1,8%,1%,x,22%,-2%,x
Cc1cc(C)n(-c2nc(NCC(C)O)c3c4c(sc3n2)CCCC4)n1 (stereo unspecified),18µM*,-1%,4%,-17%,u,-17
CC(=O)C(N=Nc1ccccc1)(Sc1nnc(-c2ccccc2)n1-c1ccccc1)C(C)=O,16µM*,-6%,7%,2%,u,-5
O=C(Nc1ccc(CN2CCCCC2)cc1)c1cccc(Br)c1,u,5%,0%,-5%,u,-55*
COc1ccc(C2CCc3cc4c(cc3C2=NO)OCO4)cc1OC (stereo unspecified),15µM*,-15%,x,-23%,u,-5
O=S(=O)(c1cccc2ccccc12)N1CCN(c2nc(-c3cccs3)nc3ccccc23)CC1,10µM*,x,0%,x,u,x
CSc1ncc(Cl)c(C(=O)N(C)c2ccccc2)n1,u,-2%,5%,-5%,-15%,x
C[C@@H]1CN([C@H](C)CO)C(=O)CCCn2nncc2CO[C@@H]1CN(C)S(=O)(=O)c1ccc(-n2cccn2)cc1,-6%,-22%,x,4%,1%,-5
CCN1CCN(CCCNC(=O)c2ccc3c(c2)N(Cc2ccc(C)cc2)CCS3)CC1,u,7%,9%,-29%,u,-1
COc1ccc(Nc2nnc(-c3ccc(C(N)=O)cc3)c3ccccc23)cc1,u,u,x,1%,u,u
Cc1ccc(C2(CC(=O)N3CCCC3)CCOC(C(C)C)C2)cc1 (stereo unspecified),u,-5%,2%,3%,u,1
Cc1ccc(S(C)(=O)=O)cc1C(=O)Nc1cccc(S(=O)(=O)N2CCCCCC2)c1,-6%,u,-1%[56.1 µM],-44%,u,15
CCOc1ccc(C(=O)N2CCN(CC(=O)N3CCCC3)CC2)cc1OCC,6%,-5%,-1%,-3%,-1%,-8
COC(=O)C1C(=O)c2c([nH]c(C(=O)OC3CCCC3C)c2C)CC1C (stereo unspecified),13µM*,2%,7%,-12%,16µM*,-26
O=C1CCCC2=C1C1(CCOCC1)N=C(Nc1nc3ccccc3o1)N2,x,x,-5%,x,x,x
CSCCC(NC(=O)c1cccc(C)c1)C(=O)OCC(=O)Nc1c(C)nn(-c2ccccc2)c1C (stereo unspecified),-22%,-20%,x,-3%,3%,33
Cc1cccc(CN2[C@H](COCc3ccccc3)C=CS2(=O)=O)c1,u,-2%,x,-25%,u,u
COc1ccc(N2C(c3ccsc3)=Cc3cc4c(cc3C2c2c[nH]c3ccccc23)OCO4)cc1 (stereo unspecified),23µM*,x,x,x,u,-6
CN(Cc1ccc(F)cc1)C(=O)c1cccc(S(=O)(=O)N2CCN(c3ccc(F)cc3)CC2)c1,15µM*,u,-3%[0.505 µM],-19%,16µM*,-58*
